Assay results taken from PubChem BioAssay (Tox21).
Records with an inconclusive call do not appear. Where a call stands in place of a potency, no number is given. Active and inactive are the calls of the source. Calls come from the whole dose curve; as a rule, active = well fitted inhibition curve with a large enough effect in the signal ratio in the repeat runs (not every such curve was filed as active); inconclusive = weak or mixed curves, or effect the other way; inactive = no such curve, though single readings can be large or run the other way; the % refers to the signal ratio.

These compounds were tested against Glucocorticoid receptor (Homo sapiens) (UniProt P04150) (assay: qHTS assay to identify small molecule antagonists of the glucocorticoid receptor (GR) signaling pathway (AID 720692)). Settings: GR-bla HeLa, beta-lactamase FRET ratio, dexamethasone-stimulated, 18 h; series mostly up to 58.5 µM.
Procedure, shortened: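 HeLa GR-bla cells; cmpd + dex 5 nM final, 18 h 37 C; LiveBLAzer B/G FRET substrate 2 h RT; fluorescence intensity read. Antagonist mode, qHTS.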

Glucocorticoid receptor (Homo sapiens), sequence (P04150 whole entry, looked up): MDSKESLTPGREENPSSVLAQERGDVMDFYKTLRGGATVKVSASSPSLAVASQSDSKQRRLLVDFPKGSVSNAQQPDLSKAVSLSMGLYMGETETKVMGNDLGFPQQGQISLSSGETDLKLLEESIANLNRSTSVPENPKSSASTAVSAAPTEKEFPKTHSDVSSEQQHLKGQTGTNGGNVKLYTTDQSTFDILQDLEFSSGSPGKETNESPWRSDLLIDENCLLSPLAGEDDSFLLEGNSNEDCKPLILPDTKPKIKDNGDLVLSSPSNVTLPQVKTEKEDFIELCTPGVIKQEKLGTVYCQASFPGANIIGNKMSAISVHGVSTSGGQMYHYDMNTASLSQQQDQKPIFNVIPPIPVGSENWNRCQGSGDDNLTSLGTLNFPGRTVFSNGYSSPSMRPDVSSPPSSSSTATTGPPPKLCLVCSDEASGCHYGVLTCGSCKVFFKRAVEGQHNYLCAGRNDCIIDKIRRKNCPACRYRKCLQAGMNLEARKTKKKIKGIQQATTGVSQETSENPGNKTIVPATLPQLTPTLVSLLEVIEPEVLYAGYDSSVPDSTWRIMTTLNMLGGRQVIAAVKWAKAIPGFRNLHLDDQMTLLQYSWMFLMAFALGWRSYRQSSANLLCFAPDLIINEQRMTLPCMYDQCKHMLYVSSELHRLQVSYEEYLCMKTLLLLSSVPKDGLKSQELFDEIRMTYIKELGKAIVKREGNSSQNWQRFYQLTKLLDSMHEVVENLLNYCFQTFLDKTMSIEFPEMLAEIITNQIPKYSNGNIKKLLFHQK

Row | SMILES | Potency
1 | Cc1ccccc1Cl | inactive
2 | CCCCCCC(=O)O | inactive
3 | Cc1ccccc1C=O | inactive
4 | COc1ccc(N)c(OC)c1 | inactive
5 | Cc1ccc(Cl)cc1 | inactive
6 | CC/C=C(\C(=O)N[C@@H]1C(=O)N2C(C(=O)OCOC(=O)C(C)(C)C)=C(COC(N)=O)CS[C@H]12)c1csc(N)n1 | inactive
7 | CC(C)=CCC/C(C)=C/C=O | inactive
8 | CC(=O)OCc1ccc2c(c1)OCO2 | inactive
9 | CC(=O)c1nccs1 | inactive
10 | CC1(C)C(=O)N(Cl)C(=O)N1Cl | inactive
11 | CCc1cccc(CC)c1N | inactive
12 | O=C(O)Cc1c[nH]c2ccccc12 | inactive
13 | NC(=O)c1ncn([C@@H]2O[C@H](CO)[C@@H](O)[C@H]2O)n1 | inactive
14 | CCCN(CCC)C(=O)SCC | inactive
15 | CCOC(=O)CC(=O)OCC | inactive
16 | CCCCCCCCCCCCCC(=O)O | inactive
17 | CCCCCCCC(=O)O | inactive
18 | O=C(c1ccccc1)c1ccc(O)c(O)c1O | inactive
19 | Cc1ccc(C(C)C)cc1 | inactive
20 | Cc1cc(CC(=O)O)n(C)c1C(=O)c1ccc(Cl)cc1 | inactive
21 | C[Si](C)(C)N[Si](C)(C)C | inactive
22 | CCCCCCCCC(=O)O | inactive
23 | Cc1cc(C)cc(O)c1 | inactive
24 | CC(C)(C)NC[C@H](O)COc1nsnc1N1CCOCC1 | inactive
